# Screening data as filed in PubChem BioAssay.
# PGE2 EP2 inh: EP2 receptor (human) inhibition. 0.52% of 260,000 active. AID 1422. C6 glioma cells expressing human EP2, cAMP TR-FRET; cells stimulated with saturating PGE2. inhibition, % at 25 µM. P43116;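 active = percent inhibition above 40 after rounding to a whole number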;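 note: rat C6 glioma host cells with rolipram phosphodiesterase inhibitor present; the protocol text gives 20 µM as final concentration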
# Target sequence (P43116 whole entry, looked up): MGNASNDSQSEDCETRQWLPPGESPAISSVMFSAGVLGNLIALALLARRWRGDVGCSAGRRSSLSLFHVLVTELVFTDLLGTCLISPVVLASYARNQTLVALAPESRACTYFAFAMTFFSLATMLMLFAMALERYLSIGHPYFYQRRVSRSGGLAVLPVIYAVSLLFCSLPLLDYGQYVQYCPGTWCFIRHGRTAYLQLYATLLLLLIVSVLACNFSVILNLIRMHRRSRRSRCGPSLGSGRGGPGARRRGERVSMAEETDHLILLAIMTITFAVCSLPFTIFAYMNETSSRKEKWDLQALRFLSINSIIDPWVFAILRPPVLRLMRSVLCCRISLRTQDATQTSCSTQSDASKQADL
# EP2 mod: EP2 receptor (human) modulation | induction, % at 25 µM | 0.83% of 260,000 active | P43116 | AID 940 | EP2-expressing cells, cAMP HTRF FRET, PGE2 co-stimulation;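 active = compounds whose cAMP rise, as percent of the full-agonist control response, exceeds 60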;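 note: rat C6 glioma line stably carrying human EP2 under a CMV promoter; the protocol text gives 20 µM as final concentration; 100% = response of wells given 1 µM PGE2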
# CHT block: human CHT choline transport inhibition; CHT-expressing cells, membrane potential dye, choline response; stronger effect = lower value; B-score at 10 µM; 0.86% of 310,000 active; AID 488975;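 active = B-score over 3 SD under the library average, and starting fluorescence ratio not unusually high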;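 note: choline stimulus applied at its EC90 after an EC20 pre-addition; B-score computed on integrated fluorescence ratio after choline addition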
# CHT allo act: human CHT allosteric activation; AID 488977; 0.49% of 310,000 active; B-score at 10 µM; CHT-expressing cells, membrane potential dye, choline EC20; stronger effect = higher value; LV-AA mutant CHT in HEK293 cells; Q9GZV3;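 active = initial fluorescence not abnormally high and integrated response B-score, plate-corrected, over 3 SD above library mean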
# CHT inh conf: confirmation of human choline transporter CHT inhibitors; shares compounds with CHT block; CHT-expressing cells, choline membrane potential dye; LV-to-AA substituted CHT, HEK293 cells; CHT activity remaining % of control (stronger effect = lower value), % at 10 µM; 70% of 2,400 active; AID 493221;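 active = choline transporter activity left, mean of duplicates at 10 µM, below buffer-only control mean minus 3 SD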;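 note: depolarization triggered by choline at its EC90 following an EC20 pre-addition; 0% = hemicholinium-3 full block and 100% = buffer-only control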
# HEK293 CHT ctr: counter-screen for CHT inhibitors: effect in parental HEK293 cells. 4% of 2,400 active. membrane potential dye, choline response; active = decrease or increase beyond buffer ±3SD. shares compounds with CHT block. AID 493222. membrane potential ratio readout (active if shifted either direction beyond buffer ±3SD; no single direction) at 10 µM;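 note: parental cells lack the transporter so any hit is non-specific; ratio is peak minus trough fluorescence over baseline after EC90 choline challenge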
# Starred values were filed as active, the others as inactive; i = inactive; . = not tested or not shown. The list is not random: actives were taken first. Their share in the collection is about 2.1%.
SMILES,PGE2 EP2 inh,EP2 mod,CHT block,CHT allo act,CHT inh conf,HEK293 CHT ctr
O=S(=O)(NCC1(c2ccccc2)CCOCC1)N1CCCC1,4,-5,.,.,.,.
CCOC(=O)c1sc(NC(=O)CCN2CCN(C)CC2)c(C(=O)OCC)c1C,4,-46,-5.3*,i,47%*,i
CCOC(=O)C1CCN(C(=O)CSCc2nc(-c3ccc(OCC)cc3)oc2C)CC1,21,21,-7.6*,i,69%*,i
O=C(Cn1[nH]c(=O)c2ccccc2c1=O)OCC(=O)N1CCc2ccccc2C1,11,-32,-5.4*,i,i,i
Cc1cc2c(cc3c(=O)n(CC(=O)NC(C)c4ccccn4)nc(C)n32)s1 (stereo unspecified),.,8,.,.,.,.
CCCc1nc2ccc(NC(C)=O)cc2c(=O)n1Cc1ccc(-c2cccc(OC)c2)cc1,8,-26,.,.,.,.
CCc1ccc(OC(C)c2n[nH]c(=S)n2CC)cc1 (stereo unspecified),12,0,.,.,.,.
O=C(Nc1ccccc1)N(CCN1CCCC1)Cc1cc2cc3c(cc2[nH]c1=O)OCCO3,19,8,.,.,.,.
CCN1C2=C(C(=O)CC(C)(C)C2)C(c2cccc(OC)c2)C2=C1CC(C)(C)CC2=O,10,20,.,.,.,.
Cc1ccc(C(=O)C2=C(O)C(=O)N(Cc3cccnc3)C2c2ccc(Cl)cc2)o1 (stereo unspecified),.,.,i,i,.,.
CC(C)c1nnc(NC(=O)c2nc(S(=O)(=O)Cc3ccc(F)cc3)ncc2Cl)s1,.,.,-6.2*,i,19%*,i
Cc1cccc(C2c3[nH]c4ccccc4c3CCN2C(=O)c2cc3c([nH]c2=O)CCCC3)n1 (stereo unspecified),6,-40,-9.6*,i,9.3%*,i
CCN1C(C(=O)Nc2cc(C)on2)=C(O)c2ccccc2S1(=O)=O,.,.,i,i,.,.
COc1cc(/C=C2/C(=O)c3cccc([N+](=O)[O-])c3C2=O)c(Br)cc1O,49*,-96,-7.2*,i,43%*,i
C1=C2C[N+]3(CCCC3)CC2Cc2ccc3ccccc3c21 (stereo unspecified),9,23,-7.6*,i,46%*,2.6*
CC(C)c1ccc(NC(=O)COc2ccccc2)cc1,.,.,i,i,.,.
CCCNC(=O)CSc1nnc2c(n1)[nH]c1ccc(C(C)C)cc12,18,-24,.,.,.,.
CC(NC(=O)c1cccc(S(=O)(=O)N2CCN(C)CC2)c1)C1CC2CCC1C2 (stereo unspecified),7,22,-5.4*,i,23%*,i
CC(C)OCCCN(Cc1ccc2ncccc2c1)Cc1ccccn1,3,4,.,.,.,.
CC1(C)CC(=O)C2=C(C1)OC(N)=C(C#N)C2c1ccc(-c2cccc(Cl)c2)o1 (stereo unspecified),13,25,.,.,.,.
COc1ccc(C2C3=C(CC(C)(C)CC3=O)Nc3n[nH]c(C)c32)cc1 (stereo unspecified),5,13,-7.6*,i,i,i
COc1cc(SC)ccc1C(=O)NC1CCCCC1,9,26,-6.2*,i,i,i
O=C(CSc1nc2c(c(=O)[nH]1)CCC2)Nc1ccc(F)cc1,.,.,i,i,.,.
COc1cc(OC)c2c(-c3ccccc3)cc(=O)oc2c1C(CCN1CCCC1)c1ccc2c(c1)OCO2 (stereo unspecified),5,-22,-6.5*,i,50%*,i
CN(CCC#N)C(=O)CC(Cc1ccccc1)C1CCOC(C)(C)C1 (stereo unspecified),10,15,-6*,i,i,i
SMILES,PGE2 EP2 inh,EP2 mod,CHT block,CHT allo act,CHT inh conf,HEK293 CHT ctr
COc1ccccc1C(=O)NNC(=S)NC(=O)c1sc2ccccc2c1Cl,10,-12,-6.6*,i,57%*,i
O=C(CCc1nnc(Cc2ccc(-c3ccccc3)cc2)o1)N1CCCC1,3,-1,-5.4*,i,46%*,i
COC(=O)CSc1nc2cc(OC)ccc2cc1C#N,8,18,i,i,.,.
Cc1cc(Cl)ccc1OCCCC(=O)Nc1ncc([N+](=O)[O-])s1,14,-44,.,.,.,.
CCCCCn1c(CN2CCN(c3cccc(Cl)c3)CC2)nc2c1c(=O)n(C)c(=O)n2C,1,.,i,i,.,.
CCOC(=O)COc1ccccc1C1C(C#N)=C(N)Oc2n[nH]c(C)c21 (stereo unspecified),9,3,.,.,.,.
COc1ccc(NC2=NC(=S)N(c3ccc(C)cc3)C23CCCCC3)cc1,7,-3,i,i,.,.
CN(/N=C/c1ccc([N+](=O)[O-])o1)c1ccccc1,4,-46,-5.7*,i,50%*,i
CC1CCN(c2nc3c(c(=O)n(C)c(=O)n3C)n2Cc2ccccc2F)CC1,10,-3,.,.,.,.
CC(=O)/C(=N/Nc1ccccc1)Sc1nnc(C(O)c2ccccc2)n1-c1ccccc1 (stereo unspecified),7,-9,-5*,i,i,i
NC(=O)CSc1nccn1Cc1ccccc1,8,9,i,i,.,.
COc1ccc(-c2csc(Nc3ccc(S(=O)(=O)Nc4nc(C)cc(C)n4)cc3)n2)cc1,37,-103,.,.,.,.
CC(C)(C)C(=O)NC(=S)NNC(=O)C(c1ccccc1)c1ccccc1,6,-59,-6.6*,i,36%*,i
O=S(=O)(O)[C@@H](c1ccccc1)[C@@H](O)c1ccccc1,14,-2,.,.,.,.
CC[C@H](CO)Nc1nc(Nc2cccc(Cl)c2)c2ncn(C(C)C)c2n1,21,6,-9*,i,48%*,i
O=C(Nc1ccc(S(=O)(=O)Nc2nccs2)cc1)c1ccc(N2C(=O)c3ccccc3C2=O)cc1,8,-4,i,i,.,.
Cc1ccc(S(=O)(=O)N/N=C/c2cc(Br)ccc2O)cc1,6,-33,-5.6*,i,67%*,i
COc1ccc(NC(=O)CSc2nccn2Cc2ccccc2)cc1,.,.,-5.3*,i,56%*,i
COc1cccc(NC(=S)N(Cc2ccc(C(=O)O)cc2)Cc2ccc(OC)c(OC)c2)c1,6,4,-6.4*,i,51%*,i
Cc1ccc(S(=O)(=O)/N=C2\C=C(Nc3cccc(C(=O)O)c3)C(=O)c3ccccc32)cc1,.,.,-5.9*,i,41%*,2.5*
O=C(O)CC(Cc1ccc(Cl)cc1)C(=O)Nc1cc(Cl)ccc1Cl (stereo unspecified),.,.,-5.3*,i,53%*,i
COc1cccc(N2CCN(C(c3ccccn3)c3nnnn3C(C)(C)C)CC2)c1 (stereo unspecified),15,2,-5*,i,i,i
COc1ccccc1C(=O)NC1CCN(C(=S)NCCc2ccccc2)CC1,12,-48,-6.3*,i,50%*,i
Cc1ccccc1NC(=O)N1CCc2ccccc2C1,2,-8,-5.6*,i,i,i
CCOC(=O)N1CCN(C(=O)c2ccc3nc(SCc4ccc(F)cc4)n(C)c3c2)CC1,.,3,-4.9*,i,i,i
O=C(NN1C(=O)/C(=C/c2cccc(O)c2)SC1=S)c1ccccc1O,.,.,-5.2*,i,68%*,i
Nc1ncnc2c1ncn2C1OC(CO)C(O)C1O (stereo unspecified),11,31,-10*,i,37%*,i
CCOC(=O)c1cc2c(s1)-c1c(C)cccc1OC2,13,12,-6.8*,i,68%*,i
CCOC(=O)CSCc1c(C#N)c2ccccc2n1C,6,-9,-6.8*,i,i,i
